# Sampled rows, rich in hits. Any-hit rate of the full collection: about 10%.
# G9a block – inhibitors of human histone lysine methyltransferase G9a; Q96KQ7; G9a H3K9 monomethylation, AlphaScreen, 2 h; Potency, µM (series often up to 102 µM), for inactives: at the top dose activity, negative = inhibition, hits mostly inhibitors; hit rate 8.8% among 350,000; note: potency is the fitted concentration of half-maximal effect; % is set by controls: 0 for no effect and ±100 for the full control effect; nearly all actives have a fitted effect of over 75% in size
#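 Signal arises when biotinylated H3K9 peptide, once monomethylated, bridges streptavidin donor and antibody-captured acceptor beads. Enzyme at 20 nM was preincubated 15 min with test compounds; peptide 500 nM and SAM 20 uM then reacted for 2 h.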
# Six1-Eya2 inh – Six1/Eya2 interaction inhibition; AlphaScreen GST-Six1/His-Eya2 binding, biochemical; hits give low values; hit rate 0.56% among 360,000; activity change, % (concentration not given with the values); Q15475+O00167; AID 651725; in the data active = activity change below about -65%; inconclusive = mostly about -30% to -63%; note: % is set by controls: 0 for no effect and ±100 for the full control effect
# Target sequence (O00167 whole entry, looked up): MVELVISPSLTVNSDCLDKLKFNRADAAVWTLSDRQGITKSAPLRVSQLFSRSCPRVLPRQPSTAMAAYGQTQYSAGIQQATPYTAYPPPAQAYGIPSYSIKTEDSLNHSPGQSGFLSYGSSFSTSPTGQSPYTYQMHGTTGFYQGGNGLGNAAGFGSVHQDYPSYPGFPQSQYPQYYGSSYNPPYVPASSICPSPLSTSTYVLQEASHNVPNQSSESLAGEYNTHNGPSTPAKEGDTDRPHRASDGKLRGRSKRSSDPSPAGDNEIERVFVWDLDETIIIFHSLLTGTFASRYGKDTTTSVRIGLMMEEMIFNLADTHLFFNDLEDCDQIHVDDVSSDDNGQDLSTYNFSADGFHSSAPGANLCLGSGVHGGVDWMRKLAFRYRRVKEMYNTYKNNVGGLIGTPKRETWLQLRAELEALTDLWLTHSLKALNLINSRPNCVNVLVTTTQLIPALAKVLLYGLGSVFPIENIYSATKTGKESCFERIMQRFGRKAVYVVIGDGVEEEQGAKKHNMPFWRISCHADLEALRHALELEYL
# Target sequence (Q15475 whole entry, looked up): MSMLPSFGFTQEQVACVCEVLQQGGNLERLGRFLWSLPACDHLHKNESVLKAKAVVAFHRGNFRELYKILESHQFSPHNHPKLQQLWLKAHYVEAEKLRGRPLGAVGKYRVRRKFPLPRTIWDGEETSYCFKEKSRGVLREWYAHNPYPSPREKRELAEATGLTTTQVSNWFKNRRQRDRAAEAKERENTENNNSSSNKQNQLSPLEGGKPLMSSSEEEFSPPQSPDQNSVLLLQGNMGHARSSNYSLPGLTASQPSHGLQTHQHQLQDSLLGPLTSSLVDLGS
#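 Homogeneous AlphaScreen proximity assay pairing GST-Six1 with His-tagged Eya2 (added as 5X mix: 250 nM and 500 nM) in 50 mM Tris pH 8.0, 300 mM NaCl, 1 mM TCEP. Glutathione donor and nickel acceptor beads; 1 h, 37 °C, dark.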
# BAZ2B inh – inhibitors of human BAZ2B bromodomain. Q9UIF8. AlphaScreen BAZ2B-H3K14Ac peptide displacement. Potency, µM (highest dose often 114 µM), for the others: at the highest dose activity change, negative = inhibition, most hits filed as inhibitors. hit rate 4.4% among 360,000. AID 504333; note: potency is the fitted concentration of half-maximal effect; % is set by controls: 0 for no effect and ±100 for the full control effect; nearly all actives have a fitted effect of over 60% in size
#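 AlphaScreen displacement of biotin-H3(5-23)K14Ac peptide (50 nM final) from BAZ2B (50 nM final) in PBS pH 7.4, 0.01% Tween-20; complex preformed 30 min RT, then compounds (top 110 uM) 30 min RT, beads 20 min dark.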
# JMJD2A Tudor inh – JMJD2A Tudor domain (human) inhibition; O75164; AID 504339; hit rate 4.4% among 390,000; Potency, µM (highest dose often 114 µM), for inactives: at the top dose activity change, negative = inhibition, usual class: inhibitors; AlphaScreen JMJD2A-Tudor / H3K4me3 peptide binding; note: potency is the fitted concentration of half-maximal effect; % is set by controls: 0 for no effect and ±100 for the full control effect; nearly all actives have a fitted effect of over 50% in size
# CtBP-E1A blk – blocks the CtBP interaction with E1A. activity change, % (concentration not given with the values). AlphaScreen GST-E1A/His-CtBP binding, 1536-well; hits give low values. hit rate 0.49% among 340,000; in the data active = activity change below about -65%; inconclusive = mostly about -30% to -63%; note: % is set by controls: 0 for no effect and ±100 for the full control effect
#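 Homogeneous bead-based format: GST-tagged E1A captured on glutathione donor beads, His-tagged CtBP on nickel acceptor beads; compounds precede bead addition by 2 h at 37 °C.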
# HP1b chromo inh – HP1-beta chromodomain-methylated histone interaction inhibition | P83916 | AlphaScreen HP1-beta / biotin-H3K9me3 peptide binding | Potency, µM (top dose mostly 114 µM), without a hit: at the highest dose activity change, negative = inhibition, actives largely listed as inhibitors | hit rate 0.56% among 390,000 | AID 540317; note: potency is the fitted concentration of half-maximal effect; nearly all actives have a fitted effect of over 70% in size
#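 Compound inhibition of the preformed complex between 50 nM HP1-beta and 50 nM biotinylated H3K9me3 peptide was read by AlphaScreen. Buffer was PBS pH 7.4 with 0.01% Tween-20. Incubations ran 30 min at room temperature, with 10 ug/mL donor/acceptor beads.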
# Numbers without * were called inactive; u = inconclusive; x = no result given; ! = a repeat was not active; [ ] = remark or other dose. Unless noted, calls come from the whole dose curve; as a rule, active = well fitted inhibition curve with a large enough effect; inconclusive = small, poorly fitted or top-dose-only effect; inactive = no such curve, though single readings can be large or run the other way.
SMILES,G9a block,Six1-Eya2 inh,BAZ2B inh,JMJD2A Tudor inh,CtBP-E1A blk,HP1b chromo inh
COc1ccc(NC(=O)CSc2ncc(-c3ccc(Cl)cc3)[nH]2)cc1OC,-60.7%[59 µM],x,u,-17.1%,x,20.6%
CCN(CC)S(=O)(=O)c1ccc(C(=O)NC(=S)N(CCC#N)Cc2cccnc2)cc1,12.6µM*,2.4,3.6%,-9.0%,6.9,17.6%
CCOC(=O)c1c(S(=O)(=O)N2CCCC(C(=O)Nc3cccc(CC)c3)C2)c(C)n(CC)c1C (stereo not drawn),14.9%[59 µM],x,-26.1%,-16.0%,x,37.0%
O=C(NCc1ccco1)C1c2ccccc2Oc2ccccc21,u,9.2,-8.8%,50.1µM*,0.0,0.7%
Cc1ccc(NCc2n[nH]c(=S)n2-c2ccccc2)c(C)c1,3.98µM*,1.6,u,56.2µM*,-4.2,1.3%
CNC[C@H](CC1CCCCC1)NC[C@H](Cc1ccccc1)NCCC12CC3CC(CC(C3)C1)C2,44.7µM*,-4.0,u,-35.5%,-15.3,20.4%
O=C(CNCC1CCCO1)Nc1ccccc1-n1cccc1 (stereo not drawn),8.91µM*,-2.2,50.1µM*,5.01µM*,-0.4,4.4%
CCc1cccc(C)c1NS(=O)(=O)Cc1ccccc1,79.4µM*,-15.4,-2.7%,-7.5%,1.9,15.2%
COc1cc(C(=O)OCC(=O)Nc2c(F)cccc2F)cc(OC)c1C,44.7µM*,8.4,u,5.3%[11.4 µM],x,17.3%
COc1cc(/C=C/C(=O)O)cc(S(=O)(=O)Nc2ccc3cn[nH]c3c2)c1OC,-12.8%[2.33 µM],-1.1,-2.5%,-3.8%,10.4,37.0%
CCOC(=O)c1cc(S(=O)(=O)N2CCN(c3cccc(OC)c3)CC2)[nH]n1,u,x,u,-31.0%,x,9.1%[57 µM]
[O-]/C(=C(\C(=S)Nc1ccccc1F)[n+]1ccccc1)c1ccc(OC(F)F)cc1,50.1µM*,-1.5,-24.6%,-19.1%[11.4 µM],-2.1,11.2%
Cc1ccc(CCNC(=O)c2ccc(Nc3nc4ccccc4n4nnnc34)cc2)cc1,10.8%[59 µM],x,2.8%,-4.8%,x,31.3%
CCN(CC)c1ccc(S(=O)(=O)N2CCOCC2)cc1NC(=O)COC(=O)/C=C/c1ccc(C)o1,44.7µM*,-15.3,-29.2%,-23.6%,-0.2,6.2%
CN1CCc2c(sc3nc(SCC(=O)N4CCOCC4)n(-c4ccc(Cl)cc4)c(=O)c23)C1,70.8µM*,-13.7,u,-25.0%,-79.8*,5.0%
Nc1cccc(S(=O)(=O)N2CCN(S(=O)(=O)c3ccc4c(c3)OCCO4)CC2)c1,x,x,x,-2.0%,x,x
O=C(NCC1CCCO1)c1cc(-c2ccco2)nc2ccccc12 (stereo not drawn),44.7µM*,2.3,50.1µM*,-8.4%[11.4 µM],5.0,u
COc1ccc(C(=O)OCC(=O)c2c(N)n(C)c(=O)n(C)c2=O)cc1OC,-23.9%,1.6,-7.9%,1.4%[57.1 µM],0.0,22.0%
Cc1ccc(NC2=C(Cl)C(=O)c3ccccc3C2=O)cc1,79.4µM*,-9.6,u,u,11.5,-19.9%
CC1CCCC(C)N1C(=O)CSCc1ccc(Cl)cc1 (stereo not drawn),9.7%,5.2,4.2%,20.7%,3.6,21.8%
Cc1occc1C(=O)Nc1sc2c(c1C(N)=O)CCCCC2,12.6µM*,-7.4,-37.5%,-29.3%,-13.8,-3.1%
O=[N+]([O-])c1cc(Br)c2c(c1)CCN2,x,-14.9,x,x,3.6,x
Cc1cc(CNC(=O)Cn2nc(C)c([N+](=O)[O-])c2C)c2ccccc2n1,35.5µM*,-0.3,-18.8%,-19.3%,1.8,35.3%
S=c1[nH]nc(Cc2cccc3ccccc23)n1-c1ccccc1,u,-1.8,-33.6%,79.4µM*,0.9,7.7%
COc1ccc(CCNC(=O)CN(c2ccc(C)cc2)S(=O)(=O)c2ccc(OC)cc2)cc1,-3.4%[59 µM],x,4.3%,-18.0%,x,9.0%
SMILES,G9a block,Six1-Eya2 inh,BAZ2B inh,JMJD2A Tudor inh,CtBP-E1A blk,HP1b chromo inh
COc1ccc(N(C(=O)/C=C\C(=O)Nc2ccc(Cl)cc2)C(C(=O)NCc2ccco2)c2ccc(C)cc2)cc1 (stereo not drawn),11.2µM*,x,u,-33.6%,x,19.1%
CC(=O)Nc1sc2c(c1C#N)CCN(Cc1ccccc1)C2,x,2.6,-7.3%,-23.6%,1.5,38.4%
O=[N+]([O-])c1cc([N+](=O)[O-])c(Oc2ccc(Br)cc2Br)cc1NN1CCCCC1,15.8µM*,0.9,u,10µM*,-2.3,u
O=C(NCc1ccc(Cl)cc1)c1ccc2oc(=O)n(Cc3ccccc3)c2c1,29.0%[59 µM],x,-7.4%,-11.3%,x,43.2%
CN(C)CCCN(C(=O)c1ccc(S(=O)(=O)N2CCCCCC2)cc1)c1nc2cc3c(cc2s1)OCO3,x,-24.5,x,x,-14.0,x
O=C(CSC(=S)N1CCOCC1)c1cc2ccccc2oc1=O,70.8µM*,-2.2,-23.7%,-29.9%,-5.8,-3.4%
c1ccc2[nH]c(-c3ccnc4ccccc34)nc2c1,8.91µM*!,-5.8,u,-13.0%,4.1,39.5%
Cc1ccc(-c2nc3scc(CCNC(=O)Cc4ccc(Cl)cc4)n3n2)cc1,8.6%[59 µM],x,5.3%,-1.6%,x,29.9%[57 µM]
Cc1ccc(NS(=O)(=O)c2cccc3nsnc23)cc1C,-37.3%,-21.6,u,-23.4%,-9.6,-2.7%
Cc1ccc(CN2CCN(c3ccccc3)CC2)o1,22.4µM*,-6.6,50.1µM*,20µM*,-4.4,u
Cc1ccccc1NC(=O)C1Cc2ccccc2CN1C(=O)c1ccco1 (stereo not drawn),u,-8.8,-11.4%,-4.7%,2.0,10.9%
COc1ccc(N2CCN(S(=O)(=O)CCNC(=O)c3ccco3)CC2)cc1,17.2%[2.33 µM],8.3,5.4%,-6.8%,-20.5,11.7%
CCc1ccc2nc(N(CCCN(C)C)C(=O)c3ccc(S(=O)(=O)N4CCCc5ccccc54)cc3)sc2c1,39.8µM*,-29.3,u,44.7µM*,2.6,u
O=C(c1ccc2c(c1)N(Cc1ccc(Cl)cc1)C(=O)c1ccccc1S2(=O)=O)N1CCOCC1,-3.9%[59 µM],x,-10.1%,-26.9%,x,8.0%
c1ccc2c(c1)CCN(C1CCCCC1)C2,20µM*,5.2,79.4µM*,25.1µM*,-5.6,u
COc1ccc(NS(=O)(=O)c2ccc(-c3cnc(C4CC4)o3)cc2)cc1Cl,-19.3%[59 µM],x,-33.3%,-34.1%,x,18.7%
CCOC(=O)c1ccc(Nc2nc(=O)c3cccnc3s2)cc1,28.2µM*,-0.1,-2.1%,-5.7%,4.8,28.3%
Cn1cc([C@@H]2C[C@H]3CN(Cc4cccc(Cl)c4)C(=O)[C@]34CCCN24)c2ccccc21,50.1µM*,-5.0,-29.6%,-29.4%,-1.1,15.7%
CC(=O)NC(CC(=O)OCC(=O)c1c(N)n(C)c(=O)n(C)c1=O)c1ccccc1 (stereo not drawn),-11.5%,-1.5,-17.6%,12.6µM*,0.0,-11.8%
COCCOc1cc(NC(=O)CS(=O)CC(=O)N(C)C)c(Cl)cc1Cl (stereo not drawn),16.4%,4.5,0.6%,-12.5%,5.1,24.3%
O=[N+]([O-])c1cc([N+](=O)[O-])c(Oc2cccc3c2CCCC3)cc1NN1CCCCC1,x,0.6,x,-34.0%,0.0,0.4%
O=C(COc1cccc2cccnc12)Nc1ccccc1,-4.0%,7.7,-5.5%,-14.9%,1.5,11.6%

# High-throughput results (PubChem BioAssay)
